Screens deposited in PubChem BioAssay by Broad Institute.
Many of the other results were omitted from the sample, so hits are more common in it than they were.
ERp5 inh: blocks human ERp5 reductase activity on insulin | Q15084 | ERp5 insulin aggregation, absorbance 650 nm, 90 min | inhibition, % at 9.99 µM | actives 0.05% (n = 350,000) | AID 651711;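 active means mean replicate inhibition above about 25%, with every replicate also reaching it, limit read from the data, passing the limit was not always enough; inconclusive means only one of those two criteria met; inactive means neither criterion met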
HDAC3 inh: inhibitors of human histone deacetylase 3; O15379; recombinant HDAC3, fluorogenic peptide/trypsin coupled, fluorescence; inhibition, % at 8.3 µM; actives 0.15% (n = 320,000); AID 2718; in the data active means inhibition above about 26%, passing the limit was not always enough; inconclusive means no clear call, values can overlap the other calls
Target sequence (O15379 whole entry, looked up): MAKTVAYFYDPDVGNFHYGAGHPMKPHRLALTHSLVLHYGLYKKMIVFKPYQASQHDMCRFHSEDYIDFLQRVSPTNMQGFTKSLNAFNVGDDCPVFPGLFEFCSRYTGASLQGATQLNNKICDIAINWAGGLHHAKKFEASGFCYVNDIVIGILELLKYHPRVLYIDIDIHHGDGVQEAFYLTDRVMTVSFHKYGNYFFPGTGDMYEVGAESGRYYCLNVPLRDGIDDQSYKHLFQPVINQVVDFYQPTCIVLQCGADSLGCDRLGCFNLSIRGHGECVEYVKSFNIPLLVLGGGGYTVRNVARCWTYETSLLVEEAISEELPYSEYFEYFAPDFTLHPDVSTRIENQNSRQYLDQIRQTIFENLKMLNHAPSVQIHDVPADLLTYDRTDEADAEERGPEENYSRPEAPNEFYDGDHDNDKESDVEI
SIRT5 block: blocks human SIRT5 desuccinylation of peptide | Purified SirT5, succinyl-peptide AMC, trypsin-coupled fluorescence | AID 652115 | Q9NXA8 | actives 1.1% (n = 330,000) | inhibition, % at 15 µM; in the data active means inhibition above about 15%; inconclusive means no clear call, values can overlap the other calls
PDI inh: inhibitors of human protein disulfide isomerase; P07237; PDI insulin aggregation turbidity, A650, 90 min; inhibition, % at 10 µM; actives 0.052% (n = 350,000); AID 588391;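 active means mean inhibition across replicates of 30% or more, whatever share of single replicates reach that level; inconclusive means mean inhibition below 30% while every single replicate reaches 30%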
ERAP1 HTS inh: blocks human ERAP1 aminopeptidase activity. inhibition, % at 10.7 µM. recombinant ERAP1, Leu-AMC fluorescence, 60 min. Q9NZ08. actives 0.15% (n = 340,000);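 active means mean replicate inhibition of at least 30%, or all replicates individually reaching that 30% level; inactive means mean below 30% and not every replicate reaching it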;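 further: 0% = neutral control wells and 100% = L-leucinethiol positive control wells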
* = called active by the depositor; ? = inconclusive; . = not tested or not shown.

SMILES	ERp5 inh	HDAC3 inh	SIRT5 block	PDI inh	ERAP1 HTS inh
CCOC(=O)N1CCN(C(=O)C2CCC(=O)N(Cc3cccc(C(F)(F)F)c3)C2)CC1 (stereo not drawn)	-1	.	21*	7	-2
CCOc1ccc(S(=O)(=O)Nc2cccc(C)c2)c2cccnc12	-2	3	18*	-1	-2
C[C@@H]1CN([C@@H](C)CO)C(=O)c2cc(C3=CCCC3)cnc2O[C@@H]1CN(C)C(=O)CN1CCOCC1	3	.	3	.	2
CNC[C@H]1Oc2c(NC(=O)c3ccc(-c4nccs4)cc3)cccc2C(=O)N([C@H](C)CO)C[C@H]1C	-3	.	28*	.	2
COc1ccc(NC(=O)Nc2ccc3c(c2)C(=O)N([C@@H](C)CO)C[C@@H](C)[C@H](CN(C)S(=O)(=O)c2ccccc2)OCCCC[C@@H](C)O3)cc1	0	.	15*	.	2
CC(C)CC#Cc1ccc2c(c1)O[C@@H](CN(C)C(=O)NC1CCCC1)[C@H](C)CN([C@H](C)CO)S2(=O)=O	8	.	25*	.	-2
C[C@@H]1CN([C@@H](C)CO)C(=O)c2cc(NC(=O)c3ccccc3)ccc2O[C@@H](C)CCCCO[C@H]1CN(C)Cc1ccc2c(c1)OCO2	1	.	9	.	3
CCOc1ccc(CCN2C(=O)C(=O)N([C@@H](CC(C)C)CN3CCC[C@@H]3CN3C(=O)C(=O)NC[C@@H]3Cc3ccccc3)C[C@@H]2Cc2ccc(O)cc2)cc1	2	.	-2	54*	2
CN1C(=O)c2cc(NC(=O)NC3CCCC3)ccc2OC[C@@H]2O[C@H](CC(=O)NC3CCC3)CC[C@H]21	13	.	-8	.	0
Cc1noc(C)c1S(=O)(=O)N(C)C[C@H]1Oc2ccc(NC(=O)Nc3ccc4c(c3)OCO4)cc2CC(=O)N([C@@H](C)CO)C[C@@H]1C	-8	.	-7	.	-1
CCOC(=O)c1cnc2nc(C)nn2c1N	3	0	69*	-2	-7
NS(=O)(=O)c1ccc(N=Nc2c(O)c(C(=O)O)cc3ccccc23)cc1	0	5	-3	9	3
C[C@@H]1CN([C@H](C)CO)C(=O)c2cc(NC(=O)CCCN(C)C)ccc2O[C@@H](C)CCCCO[C@@H]1CN(C)C(=O)Nc1ccccc1	-3	.	-5	.	2
O=C(Cc1ccccc1)N[C@H]1CC[C@H](CC(=O)N2CCCCC2)O[C@@H]1CO	-3	.	-1	.	2
CCCc1c(C)[nH]c2ccc(C(=O)O)cc2c1=S	4	.	26*	5	24
C[C@H]1CN([C@@H](C)CO)C(=O)c2cccc(NS(=O)(=O)c3cn(C)cn3)c2O[C@@H]1CN(C)Cc1ccc(C(F)(F)F)cc1	2	.	1	.	-2
C[C@@H]1CN([C@H](C)CO)C(=O)c2cc(N(C)C)ccc2O[C@@H]1CN(C)Cc1ccncc1	22	.	5	.	2
C[C@@H]1CN([C@H](C)CO)C(=O)c2cccc(NC(=O)C3CCOCC3)c2O[C@H]1CN(C)CC1CC1	-1	.	-3	.	1
COc1ccc(NC(=O)N(C)C[C@H]2OCCCC[C@@H](C)Oc3ccc(NS(=O)(=O)c4cn(C)cn4)cc3C(=O)N([C@H](C)CO)C[C@@H]2C)cc1	25	.	0	.	2
CCNC(=S)N/N=C/c1cc(C)n(-c2ccc(Cl)cc2)c1C	1	5	16*	4	0
COc1cc(/C=C2\SC(=Nc3ccccc3)NC2=O)cc(Cl)c1O	1	?	3	-14	4
COc1ccc(OC)c(/C=N/NC(=O)c2cc[n+](CC(=O)c3ccccc3)cc2)c1	-3	1	2	24	37*
CCCCN(C(=O)c1ccco1)c1c(N)n(CCC)c(=O)[nH]c1=O	2	-3	-3	-3	2
C[C@H](O)C#Cc1ccc2c(c1)O[C@H](CN(C)Cc1ccc(-c3ccccc3)cc1)[C@@H](C)CN([C@H](C)CO)S2(=O)=O	0	.	28*	.	1
C=CCNC(=O)CN1CCC(c2nc3cc(C)c(C)cc3[nH]2)CC1	2	.	18*	3	0
SMILES	ERp5 inh	HDAC3 inh	SIRT5 block	PDI inh	ERAP1 HTS inh
O=C(c1ccccc1)c1ccc(OCC(O)CNCc2ccc(Cl)cc2)cc1 (stereo not drawn)	0	.	3	-2	0
Cc1ccc(S(=O)(=O)Nc2ccc3c(c2)C(=O)N([C@H](C)CO)C[C@H](C)[C@H](CN(C)Cc2ccc(-c4ccccc4)cc2)O3)cc1	-1	.	14	.	-5
CC1CN(S(=O)(=O)c2ccc(CN3C(=O)c4cccnc4C3=O)s2)c2ccccc2O1 (stereo not drawn)	6	-1	24*	-8	-3
Cc1ccc(S(=O)(=O)N(C)C[C@H]2OCCCC[C@H](C)Oc3ccc(NS(=O)(=O)c4ccccc4)cc3C(=O)N([C@@H](C)CO)C[C@H]2C)cc1	1	.	23*	.	5
O=C(O)Cc1ccc(N=Nc2c(O)c(C(=O)O)cc3ccccc23)cc1	-4	5	31*	1	-4
CN(C[C@@H]1N[C@H](CO)[C@@H]1c1ccc(C2=CCCC2)cc1)S(C)(=O)=O	-6	.	16*	.	0
CCC(=O)N1CC[C@H]2[C@@H]1c1cc(-c3cccc(OC)c3)ccc1N(C)[C@H]2CO	6	.	9	.	-2
C[C@H](CO)N1C[C@H](C)[C@@H](CN(C)S(=O)(=O)c2ccc(F)cc2)Oc2ccc(NC(=O)Nc3ccc(C(F)(F)F)cc3)cc2C1=O	-5	?	14	-4	-2
COC(=O)C[C@H]1C[C@@H]2c3cc(NS(=O)(=O)c4ccc(F)cc4)ccc3O[C@@H]2[C@H](CO)O1	0	.	2	.	5
CSc1ncc(C(=O)Nc2ccc(C(C)=O)cc2)c(-c2ccccc2)n1	-2	5	21*	-13	-10
C[C@@H]1CN([C@@H](C)CO)S(=O)(=O)c2ccc(-c3cccc(F)c3)cc2O[C@H]1CN(C)C(=O)Nc1cc(F)ccc1F	2	.	5	.	1
Cc1nonc1CN(C)C(=O)CC1C(=O)NCCN1Cc1c(F)cccc1Cl (stereo not drawn)	-1	-4	-1	9	0
COc1ccc(NC(=O)Nc2ccc3c(c2)CC(=O)N([C@@H](C)CO)C[C@@H](C)[C@@H](CN(C)C(=O)Nc2ccc4c(c2)OCO4)O3)cc1	1	.	3	.	0
C[C@H](CO)N1C[C@H](C)[C@H](CN(C)S(=O)(=O)c2ccc(-c3ccccc3)cc2)OCc2cn(nn2)CCCC1=O	-3	.	-1	.	-2
Cc1noc(C)c1-c1ccc(C(=O)Nc2cccc(C(F)(F)F)c2)c2occc12	1	.	19*	-28	7
